# Source: PubChem BioAssay (EPA / NIEHS)
# Inconclusive results are not listed. The source made the active and inactive calls. Rule for the calls: active = hit-call score of the fitted dose curve at least 0.9, where 1 is the maximum; inconclusive = response in the unintended direction; inactive = score below 0.9.
# Molecular target: Cytochrome P450 2C19 (Homo sapiens) (UniProt P33261)
# Experiment: NVS_ADME_hCYP2C19: NovaScreen (NVS) CYP450-related Enzyme Activity (ADME) Assay for human CYP2C19 (AID 2283113);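 for AC50: potency for inhibition seen as loss of fluorescent signal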
# Procedure, shortened: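 Cell-free recombinant human CYP2C19 from insect cells, fluorescent substrate; activity read by fluorescence intensity 1 h after dosing. Primary screen in duplicate at 10 uM; actives retested in concentration series. Signal loss versus acetonitrile negative control.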
Structure (SMILES),AC50,outcome
CC(=NC#N)N(C)Cc1ccc(Cl)nc1,10 µM (active),
CCOP(=O)(OCC)Oc1cc(C)nc(C(C)C)n1,10 µM (active),
CCOP(=S)(OCC)Oc1cc(C)nc(C(C)C)n1,4.82 µM (active),
COc1cccc(C(=O)NN(C(=O)c2cc(C)cc(C)c2)C(C)(C)C)c1C,2.58 µM (active),
CCc1cccc(C)c1N(C(=O)CCl)C(C)COC (stereo not drawn),4.6 µM (active),
COP(=O)(OC)SCn1c(=O)oc2cc(Cl)cnc21,4.57 µM (active),
O=[N+]([O-])c1cc(C(F)(F)F)c(Cl)c([N+](=O)[O-])c1Nc1ncc(C(F)(F)F)cc1Cl,1.39 µM (active),
CCOP(=O)(NC(C)C)Oc1ccc(SC)c(C)c1 (stereo not drawn),5.92 µM (active),
CCc1cccc(CC)c1N(COC)C(=O)CCl,6.1 µM (active),
CC(COc1ccc(Oc2ccccc2)cc1)Oc1ccccn1 (stereo not drawn),13.7 µM (active),
CCCCOC(=O)[C@@H](C)Oc1ccc(Oc2ccc(C#N)cc2F)cc1,10 µM (active),
CCC(CC)Nc1c([N+](=O)[O-])cc(C)c(C)c1[N+](=O)[O-],10 µM (active),
CCOP(=O)(SC(C)CC)N1CCSC1=O (stereo not drawn),6.44 µM (active),
COP(=O)(OC)OC(Br)C(Cl)(Cl)Br (stereo not drawn),7.79 µM (active),
CC(C)[C@H](C(=O)O[C@H](C#N)c1cccc(Oc2ccccc2)c1)c1ccc(Cl)cc1,8.22 µM (active),
Cc1cc(C2CC2)nc(Nc2ccccc2)n1,,inactive
CC1(C(=O)Nc2ccc(O)c(Cl)c2Cl)CCCCC1,6.6 µM (active),
CNc1cnn(-c2cccc(C(F)(F)F)c2)c(=O)c1Cl,4.35 µM (active),
